Where “and” joins values, the source holds several entries; their conditions need not be identical. Equal values may be shown once. In all, about 150,000 compounds went through this assay and about 6,500 (4.3%) were called active. Not shown: some 12% with an inconclusive outcome. Shown is part of a subset that was picked to be rich in actives. A number with no mark means an inactive call. The call rests on the fitted dose curve; in most records, active means well fitted inhibition curve with a large enough effect (not every such curve was filed as active); inconclusive means small, poorly fitted or top-dose-only effect, or another doubt; inactive means no such curve, though single readings can be large or run the other way.
On the % scale 0 is the no-effect control and ±100 the full control effect; potency means the concentration at half of the fitted maximal effect.

The target of the test is 15-hydroxyprostaglandin dehydrogenase [NAD(+)] (Homo sapiens) (UniProt P15428). The experiment in a line: qHTS Assay for Inhibitors of HPGD (15-Hydroxyprostaglandin Dehydrogenase). The following applies: purified HPGD, NADH fluorescence kinetic, PGE2 substrate; activity change, negative = inhibition: active compounds read low. The text has this: Human 15-Hydroxyprostaglandin dehydrogenase (HPGD) catalyzes the inactivation of prostaglandin E2, and plays a major role in cancer biology by antagonizing the oncogenic potential of cyclooxygenase type 2 (COX2). Assays are available, based on absorbance/fluorescence increase of NADH with the substrate 15-OH prostaglandin E2. References 1. Myung SJ, Rerko RM, Yan M, Platzer P, Guda K, Dotson A, Lawrence E, Dannenberg AJ, Lovgren AK, Luo G, Pretlow TP, Newman RA, Willis J, Dawson D, Markowitz SD. 15-Hydroxyprostaglandin dehydrogenase is an in vivo suppressor of colon tumorigenesis. […] 2. Yan M, Rerko RM, Platzer P, Dawson D, Willis J, Tong M, Lawrence E, Lutterbaugh J, Lu S, Willson JK, Luo G, Hensold J, Tai HH, Wilson K, Markowitz SD. 15-Hydroxyprostaglandin dehydrogenase, a COX-2 oncogene antagonist, is a TGF-beta-induced suppressor of human gastrointestinal cancers. Proc Natl Acad Sci U S A. 2004 Dec 14;101(50):17468-73. 3. Yang L, Amann JM, Kikuchi T, Porta R, Guix M, Gonzalez A, Park KH, Billheimer D, Arteaga CL, Tai HH, Dubois R, Carbone DP, Johnson DH. Inhibition of Epidermal Growth Factor Receptor Signaling Elevates 15-Hydroxyprostaglandin Dehydrogenase in Non-Small-Cell Lung Cancer. Cancer Res. 2007 Jun 15;67(12):5587-5593. Inhibition of HPGD activity was screened by utilizing prostaglandin as an electron donor and NAD+ as an electron acceptor/cofactor. An increase in the fluorescence intensity due to conversion of NAD+ to NADH was used to measure the enzyme activity. NIH Chemical Genomics Center [NCGC] Structural Genomics Consortium [SGC]
Sequence of 15-hydroxyprostaglandin dehydrogenase [NAD(+)] (Homo sapiens) (P15428 whole entry, looked up): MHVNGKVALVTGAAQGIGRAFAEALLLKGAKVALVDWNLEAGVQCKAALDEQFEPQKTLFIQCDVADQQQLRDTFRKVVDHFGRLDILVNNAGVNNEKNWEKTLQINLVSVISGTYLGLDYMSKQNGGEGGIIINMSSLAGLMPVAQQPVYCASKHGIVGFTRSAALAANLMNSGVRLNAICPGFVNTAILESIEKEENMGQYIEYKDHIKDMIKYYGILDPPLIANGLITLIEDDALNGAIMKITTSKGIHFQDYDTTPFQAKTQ
Buffer: 50 mM Tris-HCl, 0.01% Tween 20, pH 8. Enzyme Buffer: 50 mM Tris-HCl, 0.5 mM NAD+ and 0.01% Tween 20, pH 8. Reagents/Controls: Buffer in columns 3 and 4 as negative control (no enzyme). Substrate/cofactor solution: 1 mM NAD+ and 30 uM prostaglandin (Sigma, prostaglandin E2, # P5640) final concentrations dispensed throughout the plate. Enzyme: 20 nM HPGD final concentration in columns 1, 2, 5-48. Column 1 and 2 is neutral (100% activity). A titration of control inhibitor GW5074 (G6416 Sigma-Aldrich, St. Louis, MO) top concentration 10 mM in DMSO, then 1:2 dilution for a total of 16 concentrations in duplicate) was pin-transferred into column 2. Assay Steps: Three uL of enzyme were dispensed to 1536-well Greiner black solid bottom plates. Compounds and control inhibitor (23 nL) were transferred via Kalypsys PinTool. The plates were incubated for 15 min at room temperature, and then 1 uL of substrate/cofactor solution was added to start the reaction. The plates were immediately transferred to and read 5 times every 30 seconds on ViewLux High-throughput CCD imager (Perkin-Elmer) using 360 nm excitation and 450 nm emission fluorescence protocol. The fluorescence intensity difference between the last and the first time points was used to compute reaction progress.
On the technique in general: Quantitative high-throughput screening tests each substance at several concentrations.
As to `CC(=O)c1c(O)c(C)c(O)c(Cc2c(O)c3c(c(C(=O)/C=C/c4ccccc4)c2O)OC(C)(C)C=C3)c1O`, the activity change, negative = inhibition was -19.2% and -15.4%.

For the molecule `CCCCC/C=C\C/C=C\C/C=C\CCCCCCC(=O)NCCO`, the activity change, negative = inhibition was -7.26% and -18.7%.

Consider `O=C(OCC1O[C@@H](OC(=O)c2cc(O)c(O)c(O)c2)[C@@H](OC(=O)c2cc(O)c(O)c(O)c2)[C@@H](OC(=O)c2cc(O)c(O)c(O)c2)[C@@H]1OC(=O)c1cc(O)c(O)c(O)c1)c1cc(O)c(O)c(O)c1` (some centres not stated), for which the Potency is 10 µM (active).

On to `CCCCC/C=C\C/C=C\C/C=C\C=C\[C@H](CCCC(=O)O)OO`, for which the activity change, negative = inhibition is -9.41%.

As for `CNC(=S)N/N=C1\C2CN3CCN(C2)CC1(c1ccccc1)C3`, the activity change, negative = inhibition was 4.55%.

With `C[C@H](Br)C(=O)N[C@H](CO)C(=O)O`, the activity change, negative = inhibition was -10.5%.

Regarding `Cc1cccc(-n2c(C)nc3cc(C(=O)N4CCC5(CC4)OCCO5)ccc32)c1`, the Potency is 14.1 µM (active).

For the molecule `Cc1ccc(N(C)C(=O)Oc2cccc3ccc(C)nc23)cc1`, the activity change, negative = inhibition is -1.1%.

For the molecule `CN[C@@H]1C[C@H]2O[C@@](C)([C@@H]1OC)n1c3ccccc3c3c4c(c5c6ccccc6n2c5c31)C(=O)NC4`, the activity change, negative = inhibition was -25.7%.

In the case of `CCCCCCCCCCCCCC(=O)O[C@@H]1[C@@H](C)[C@@]2(O)[C@@H](C=C(CO)C[C@]3(O)C(=O)C(C)=C[C@@H]23)[C@@H]2C(C)(C)[C@]12OC(C)=O`, the activity change, negative = inhibition was -19%.

In the case of `O=C(NCc1cccs1)c1ccc(Br)o1`, the Potency is 20 µM (active).

With `C/C(=C\C=C/[C@@H](C)C(=O)O)[C@H]1CN[C@H](C(=O)O)[C@@H]1CC(=O)O`, the activity change, negative = inhibition is -11.8%.

Take `CCOP(=O)(OCC)C(NC(=O)c1ccc(C)cc1)C(Cl)(Cl)Cl` (configuration not stated): the activity change, negative = inhibition is -5.69%.

As for `NCC[Se][Se]CCN`, the Potency was 2.82 µM (active).

Turning to `C=CCN1CCC23c4c5ccc(O)c4O[C@H]2C(=O)CC[C@@]3(O)C1C5` (some centres not stated), the activity change, negative = inhibition was -13.3%.

On to `Cc1noc(C)c1CSc1nc2cc(S(=O)(=O)N3CCOCC3)ccc2o1`, for which the Potency is 7.94 µM (active).

Regarding `c1csc(CN2CC3(CCNCC3)C2)n1`, the activity change, negative = inhibition was -15.7%.

With `COc1cc(C(c2c(O)c3ccccc3oc2=O)c2c(C)n(C)n(-c3ccccc3)c2=O)ccc1O` (configuration not stated), the activity change, negative = inhibition is -3.16%.

On to `CC(=O)c1ccc(OC(NC(=O)Cc2ccccc2)C(Cl)(Cl)Cl)cc1` (configuration not stated), for which the Potency was 12.6 µM (active).

In the case of `COC1=C[C@@H]2[C@@H]3Cc4ccc(OC)c(O)c4[C@]2(CCN3C)CC1=O`, the activity change, negative = inhibition was -2.46%.

As to `CCN1CCN(C(=O)Cc2coc3cc(C)cc(C)c23)CC1`, the activity change, negative = inhibition is -14.1%.

`CN(C)[C@@H]1C(=O)C(C(N)=O)=C(O)[C@@]2(O)C(=O)C3=C(O)c4c(O)cccc4[C@@](C)(O)C3CC12` (some centres not stated): the activity change, negative = inhibition was -24.8%.

As for `CC(C)CC(C)Nc1ccc(Nc2ccccc2)cc1` (configuration not stated), the activity change, negative = inhibition is -6.53%.

For the molecule `CCN1C[C@]2(C)CC[C@H](O)[C@@]34[C@@H]5CC6[C@@H](OC)C[C@@](O)([C@@H]5[C@@H]6O)[C@H](C[C@@H]23)[C@H]14`, the activity change, negative = inhibition is -6.3%.

With `COc1ccc(S(=O)(=O)NCc2ccc(C(=O)N3CCC4(CC3)OCCO4)cc2)cc1`, the activity change, negative = inhibition was -19.1%.

As to `CC(C)N(CC#CCC1(O)c2ccccc2-c2ccccc21)C(C)C`, the activity change, negative = inhibition was -8.59%.

Turning to `O=c1oc2ccccc2c(O)c1C(c1ccccc1O)c1c(O)c2ccccc2oc1=O`, the activity change, negative = inhibition is -2.8%.

In the case of `CC(=C1C(=O)c2ccccc2C1=O)N1CCN(CCN=Cc2c(O)n(C)c(=O)n(C)c2=O)CC1`, the activity change, negative = inhibition was -26.9%.

Regarding `Cc1ccnc(-n2c(C)cc(/C=C3\C(=O)NC(=S)N(C)C3=O)c2C)c1`, the Potency is 20 µM (active).

On to `CCCCCCCCc1[se]c2ccccc2c1Br`, for which the activity change, negative = inhibition is 1.04%.

For `c1ccc(Cc2nn3c(Cn4cnc5ccccc54)nnc3s2)cc1`, the Potency was 7.08 µM (active).

Consider `C1CC[C@H]([C@@]23C[C@H](C[C@H]4CCCN[C@H]42)[C@@H]2CCCCN2C3)NC1`, for which the activity change, negative = inhibition is -4.36%.

As to `Cc1nc2ccccn2c1P(=S)(N1CCCCC1)N1CCCCC1`, the activity change, negative = inhibition is -26.7%.

In the case of `CCOC(=O)c1ncn2c1[C@@H]1CCCN1C(=O)c1cc(OC)ccc1-2`, the activity change, negative = inhibition is -9.65%.

For `NCCc1ccc(S(=O)(=O)F)cc1`, the activity change, negative = inhibition was -8.88%.

With `CC(=O)OC1C2CCC3C1(CC(O)[C@@]1(O)[C@@H](CC(O)C1(C)C)[C@]3(C)O)C[C@@]2(C)O` (some centres not stated), the activity change, negative = inhibition was -0.742%.

For the molecule `C=CC#N`, the activity change, negative = inhibition was -3.54%.

For the molecule `Cc1ccc(-n2c(C)cc(/C=C3\C(=O)NC(=O)N(C)C3=O)c2C)cc1C`, the activity change, negative = inhibition was -10.2%.

On to `O=C(O)C1C2CCC(O2)C1C(=O)O` (configuration not stated), for which the activity change, negative = inhibition was -2.85%.

Consider `O=C(C1CC(=O)N(C2CCCC2)C1)N1CCC2(CC1)OCCO2` (configuration not stated), for which the activity change, negative = inhibition was 6.18%.

Consider `Cc1cc(-c2n[nH]c(=S)n2-c2ccc(C)c(C)c2)no1`, for which the Potency is 5.62 µM (active).

As for `CNCC[C@H](Oc1ccc(C(F)(F)F)cc1)c1ccccc1`, the activity change, negative = inhibition is -9.03% and -8.03% and -3.66%.

For the molecule `O=C1/C(=C\c2ccc3c(c2)OCO3)N2CCC1CC2`, the Potency is 25.1 µM (active).

With `NCCc1c[nH]c2ccc(O)cc12`, the activity change, negative = inhibition is -4.55% and -5.27% and -12.4%.

Take `Fc1ccc(C(OCCN2CCN(C/C=C\c3ccccc3)CC2)c2ccc(F)cc2)cc1`: the activity change, negative = inhibition was -13.4%.

Take `O=c1c2ccccc2nc(-c2ccco2)n1-c1ccc(Br)cn1`: the activity change, negative = inhibition was -7.61%.

`Clc1cccc(Cl)c1Cl`: the activity change, negative = inhibition is -10.3%.

For the origin of these results see PubChem BioAssay AID894 (National Center for Advancing Translational Sciences (NCATS), 2007).
